Measurements from PubChem BioAssay (NCATS).
Several values for one entry are separate records, joined by “and”; a condition that tells them apart may be missing. Identical values can stand only once. Inconclusive results are not listed. Values without a mark were called inactive. Activity calls are given as the source filed them. Calls come from the whole dose curve; as a rule, active = well fitted curve in the direction sought with a large enough effect; inconclusive = small, poorly fitted or top-dose-only effect, or another doubt; inactive = no such curve, though single readings can be large; an effect the other way counts as inactive or inconclusive.

Tests used:
[1] = system: HEK293; assay: Cytotoxic Profiling of Annotated Libraries Using Quantitative High-Throughput Screening (AID 1296008); details: Five cell lines viability, CellTiter-Glo ATP luminescence, 48-72 h; max response: active compounds read low; note: nearly all actives have a fitted effect of over 60% in size
Method in brief: (§1)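 Compounds were pin-transferred onto cells and incubated 48 or 72 hr at 37 degree Celsius, 95% humidity. CellTiter-Glo was added, plates sat 10 min at room temperature, then ATP-coupled luminescence was imaged as the viability read-out.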

[2] = system: HaCat; assay: as above; details: Five cell lines viability, CellTiter-Glo ATP luminescence, 48-72 h; max response: active compounds read low
Method in brief: as §1

[3] = system: KB-3-1; assay: as above; details: Five cell lines viability, CellTiter-Glo ATP luminescence, 48-72 h; max response: active compounds read low
Method in brief: as §1

[4] = system: NIH3T3; assay: as above; details: Five cell lines viability, CellTiter-Glo ATP luminescence, 48-72 h; max response: active compounds read low
Method in brief: as §1

[5] = system: MKL-1; assay: qHTS assay to identify novel small-molecules to repurpose for Merkel cell carcinoma treatment (AID 1296009); details: MCC and control cell lines, CellTiter-Glo viability, 72 h; series mostly up to 46 µM; note: nearly all actives have a fitted effect of over 60% in size
Method in brief: (§2)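 qHTS format: cells treated with library compounds in DMSO across 8 (NPC) or 11 (MIPE) concentrations. Readout after 72 hr at 37 degree celsius was CellTiter-Glo luminescence.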

[6] = system: MKL-2; assay: as above; details: MCC and control cell lines, CellTiter-Glo viability, 72 h; series mostly up to 46 µM
Method in brief: as §2

[7] = system: UISO; assay: as above; details: MCC and control cell lines, CellTiter-Glo viability, 72 h; series mostly up to 46 µM
Method in brief: as §2

[8] = system: WaGa; assay: as above; details: MCC and control cell lines, CellTiter-Glo viability, 72 h; series mostly up to 46 µM
Method in brief: as §2

[9] = system: MCC-26; assay: as above; details: MCC and control cell lines, CellTiter-Glo viability, 72 h; series mostly up to 46 µM
Method in brief: as §2

[10] = system: C33A; assay: Primary qHTS to identify gynecologic anti-cancer compounds using libraries of approved drugs and bioactive compounds (AID 1345084); details: Gynecologic cancer cell panel viability, ATPlite luminescence, 48 h; series mostly up to 57.5 µM; note: nearly all actives have a fitted effect of over 55% in size
Method in brief: (§3)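 Cells, 1,000 per well, were allowed to settle for 16 h at 37 C before compound addition. Five concentrations were tested for 48 h, and viability was read by ATPlite luminescence after 15 min at room temperature.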

[11] = system: CASKI; assay: as above; details: Gynecologic cancer cell panel viability, ATPlite luminescence, 48 h; series mostly up to 57.5 µM
Method in brief: as §3

[12] = system: HeLa; assay: as above; details: Gynecologic cancer cell panel viability, ATPlite luminescence, 48 h; series mostly up to 57.5 µM
Method in brief: as §3

[13] = system: Hek293T; assay: as above; details: Gynecologic cancer cell panel viability, ATPlite luminescence, 48 h, control line for the selectivity index; series mostly up to 57.5 µM
Method in brief: as §3

[14] = system: Es-2; assay: as above; details: Gynecologic cancer cell panel viability, ATPlite luminescence, 48 h; series mostly up to 57.5 µM
Method in brief: as §3

[15] = system: JEG-3; assay: as above; details: Gynecologic cancer cell panel viability, ATPlite luminescence, 48 h; series mostly up to 57.5 µM
Method in brief: as §3

[16] = system: MCC-13; assay: qHTS assay to identify novel small-molecules to repurpose for Merkel cell carcinoma treatment (AID 1296009); details: MCC and control cell lines, CellTiter-Glo viability, 72 h; series mostly up to 46 µM; note: nearly all actives have a fitted effect of over 60% in size
Method in brief: as §2
Potency is the fitted concentration of half-maximal effect.

O=C(C=Cc1cccc(S(=O)(=O)Nc2ccccc2)c1)NO
Potency [1]: 19.1 µM (active)
Potency [2]: 15.2 µM (active)
Potency [3]: 6.05 µM (active)
Potency [4]: 10.8 µM (active)
Potency [5]: 7620 nM (active)
Potency [6]: 3400 nM (active)
Potency [7]: 34000 nM (active)
Potency [8]: 3030 nM (active)

Cc1c(CN2CCN(S(C)(=O)=O)CC2)sc2c(N3CCOCC3)nc(-c3cnc(N)nc3)nc12
Potency [1]: 59 nM (active) and 326 nM (active)
Potency [2]: 0.0418 µM (active)
Potency [3]: 0.0833 µM (active)
Potency [4]: 148 nM (active) and 517 nM (active)
Potency [9]: 833 nM (active)
Potency [6]: 118 nM (active)
Potency [7]: 264 nM (active)
Potency [10]: 1580 nM (active)
Potency [11]: 708 nM (active)
Potency [12]: 2000 nM (active)
Potency [13]: 501 nM (active)

OCCCNc1cc(-c2ccnc(Nc3cccc(Cl)c3)n2)ccn1
Potency [1]: 209 nM (active) and 231 nM (active)
Potency [2]: 105 nM (active) and 820 nM (active)
Potency [3]: 118 nM (active) and 206 nM (active)
Potency [4]: 166 nM (active) and 580 nM (active)
Potency [6]: 296 nM (active)
Potency [7]: 148 nM (active)
Potency [10]: 562 nM (active)
Potency [11]: 398 nM (active)
Potency [14]: 224 nM (active)
Potency [12]: 158 nM (active)
Potency [13]: 199 nM (active)

Cc1cc(N2CCOCC2)cc2[nH]c(-c3c(NC[C@@H](O)c4cccc(Cl)c4)cc[nH]c3=O)nc12
Potency [1]: 2.96 µM (active) and 7.31 µM (active)
Potency [2]: 4.18 µM (active) and 5.8 µM (active)
Potency [3]: 14.8 µM (active)
Potency [4]: 7.43 µM (active) and 13 µM (active)
Potency [6]: inactive
Potency [7]: 1320 nM (active)
Potency [10]: inactive
Potency [14]: inactive
Potency [15]: inactive

CNC(=O)c1ccccc1Nc1nc(Nc2ccc(N3CCOCC3)cc2OC)ncc1Cl
Potency [1]: 3.32 µM (active)
Potency [2]: 2.96 µM (active) and 2.31 µM (active)
Potency [3]: 2.64 µM (active) and 1.3 µM (active)
Potency [4]: 1.05 µM (active)
Potency [6]: inactive
Potency [7]: 1480 nM (active)
Potency [11]: 10000 nM (active)
Potency [12]: 5010 nM (active)
Potency [15]: inactive

COc1cc2c(Oc3ccc(-c4cnc(Nc5ccc(F)cc5)n(C)c4=O)cc3F)ccnc2cc1OCCCN1CCOCC1
Potency [1]: 4.69 µM (active)
Potency [2]: 23.5 µM (active)
Potency [3]: 9.35 µM (active)
Potency [4]: 526 nM (active) and 5.8 µM (active)
Potency [9]: 7430 nM (active)
Potency [7]: 11800 nM (active)
Potency [10]: inactive
Potency [11]: inactive
Potency [13]: inactive
Potency [15]: inactive

Cc1cc(Nc2cc(N3CCN(C)CC3)nc(Sc3ccc(NC(=O)C4CC4)cc3)n2)n[nH]1
Potency [1]: 7.43 µM (active) and 7.31 µM (active)
Potency [2]: 6.62 µM (active)
Potency [3]: 8.33 µM (active) and 8.2 µM (active)
Potency [4]: 16.6 µM (active) and 20.6 µM (active)
Potency [6]: inactive
Potency [7]: inactive
Potency [10]: inactive
Potency [14]: inactive
Potency [15]: inactive

CC(C)CC(=O)Nc1n[nH]c2c1CN(C(=O)C1CCN(C)CC1)C2(C)C
Potency [1]: 372 nM (active) and 326 nM (active)
Potency [2]: 9.35 µM (active) and 2.31 µM (active)
Potency [3]: 2.35 µM (active) and 2.91 µM (active)
Potency [4]: 16.6 µM (active)
Potency [16]: inactive
Potency [6]: 2640 nM (active)
Potency [7]: 5260 nM (active)
Potency [10]: 6310 nM (active)
Potency [14]: 7080 nM (active)
Potency [12]: 3160 nM (active)
Potency [13]: 3980 nM (active)
Potency [15]: inactive

CN1CC[C@@H](c2c(O)cc(O)c3c(=O)cc(-c4ccccc4Cl)oc23)[C@@H](O)C1
Potency [1]: 0.148 µM (active)
Potency [2]: 0.372 µM (active)
Potency [3]: 0.235 µM (active)
Potency [4]: 0.526 µM (active)
Potency [16]: 590 nM (active)
Potency [7]: 264 nM (active)

CNC(=O)c1cc(Oc2ccc(NC(=O)Nc3cc(C(C)(C)C)nn3-c3ccc4ncccc4c3)c(F)c2)ccn1
Potency [1]: 23.5 µM (active)
Potency [2]: 7.31 µM (active)
Potency [3]: 9.35 µM (active) and 5.17 µM (active)
Potency [4]: 2.96 µM (active)
Potency [16]: inactive
Potency [5]: inactive
Potency [6]: inactive
Potency [8]: inactive

COc1ccc(OC)c(-c2nnc3ccc(-c4ccc(OC)c(O[C@@H]5CCOC5)c4)nn23)c1
Potency [1]: 8.33 µM (active)
Potency [2]: 1.46 µM (active)
Potency [3]: 6.51 µM (active)
Potency [4]: 33.2 µM (active)
Potency [6]: 18700 nM (active)
Potency [12]: 22400 nM (active)

CCn1cc(-c2ccnc3[nH]c(-c4cccc(CN(C)C)c4)cc23)c(-c2ccc(NC(=O)N(C)C)cc2)n1
Potency [1]: 11.8 µM (active)
Potency [2]: 0.0893 µM (active)
Potency [3]: 1.87 µM (active) and 63.2 nM (active)
Potency [4]: 3.72 µM (active) and 632 nM (active)
Potency [5]: 37.2 nM (active)
Potency [6]: 8330 nM (active)
Potency [7]: 13200 nM (active)
Potency [8]: 46.9 nM (active)
Potency [10]: inactive
Potency [13]: inactive

CC(C)c1cc(C(=O)N2Cc3ccc(CN4CCN(C)CC4)cc3C2)c(O)cc1O
Potency [1]: 105 nM (active) and 58 nM (active)
Potency [2]: 264 nM (active) and 206 nM (active)
Potency [3]: 0.0731 µM (active)
Potency [4]: 418 nM (active) and 291 nM (active)
Potency [16]: 469 nM (active)
Potency [6]: inactive
Potency [7]: 469 nM (active)
